Screens deposited in PubChem BioAssay by several laboratories.
Only some compounds are listed: those with a hit (about 5.9% of all), similar ones and a draw of the others.
ALR H2O2 inh – inhibitors of human ALR sulfhydryl oxidase, primary screen, biochemical, H2O2 detection, HRP-luminol luminescence, single point; FAD-linked sulfhydryl oxidase ALR (Homo sapiens), P55789; purified ALR, DTT oxidation; inhibition, % (concentration not given with the values); 3.8% of 290,000 active; AID 485317, 2010;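 active means mean replicate inhibition above about 79%, with every replicate also reaching it, limit read from the data; inconclusive means only one of the two criteria met; inactive means mean below limit and not every replicate reaching it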
Target sequence (P55789 whole entry, looked up): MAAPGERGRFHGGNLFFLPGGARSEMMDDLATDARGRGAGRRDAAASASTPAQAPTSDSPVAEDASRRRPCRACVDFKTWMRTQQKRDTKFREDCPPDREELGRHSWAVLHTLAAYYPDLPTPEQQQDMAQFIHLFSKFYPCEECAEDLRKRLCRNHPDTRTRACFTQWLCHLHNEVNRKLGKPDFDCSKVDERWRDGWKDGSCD
PRMT1 FP inh – PRMT1 methyltransferase inhibitors, primary screen, biochemical, fluorescence polarization; Protein arginine N-methyltransferase 1 (Homo sapiens), Q99873; recombinant PRMT1, activity-based probe fluorescence polarization; inhibition, % at 2.79 µM; 1.3% of 370,000 active; AID 652257, 2013;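 active means inhibition above about 21% made by adding two undisclosed values, limit read from the data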
Rtt109 Vps75 – inhibitors of C. albicans Rtt109/Vps75 HAT, primary screen, biochemical, ThioGlo CoA-SH fluorescence, plate reader | AID 540336, 2011 | Histone acetyltransferase RTT109 (Candida albicans (strain SC5314 / ATCC MYA-2876)), … | purified Rtt109/Vps75, 4 h | inhibition, % at 34.9 µM | 0.16% of 330,000 active;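 active means inhibition of at least 50% in every replicate; inconclusive means best replicate reaches 50% inhibition but some replicates fall short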
Target sequence (Q5AAJ8 whole entry, looked up): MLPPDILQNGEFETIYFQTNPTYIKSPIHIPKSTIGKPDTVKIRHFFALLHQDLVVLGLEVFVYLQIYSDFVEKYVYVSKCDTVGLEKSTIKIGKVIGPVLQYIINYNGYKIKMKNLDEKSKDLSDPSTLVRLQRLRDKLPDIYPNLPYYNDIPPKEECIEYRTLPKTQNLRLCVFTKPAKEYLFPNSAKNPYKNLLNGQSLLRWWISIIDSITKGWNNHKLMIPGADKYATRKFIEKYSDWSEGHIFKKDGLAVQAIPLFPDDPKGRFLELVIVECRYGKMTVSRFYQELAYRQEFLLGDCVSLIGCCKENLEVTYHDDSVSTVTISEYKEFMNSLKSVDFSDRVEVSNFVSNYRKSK
ABHD5-PLIN5 inh – ABHD5-PLIN5 interaction inhibitors, primary screen, cell lysate, split luciferase complementation, luminescence. Split G. princeps luciferase complementation, 4 h. AID 602281, 2012. Perilipin-5 (Homo sapiens) + 1-acylglycerol-3-phosphate O-acyltransferase ABHD5 (Homo …. inhibition, % at 4 µM. 0.78% of 360,000 active;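 active means inhibition above the mean inhibition across every tested compound plus 3 SD, cut at about 22% in these data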;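 further: 0% = DMSO only wells and the 100% control is not disclosed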
LANA-H2B inh – blockers of LANA interaction with H2A/H2B – biochemical, FP readout, HTS, primary screen; cell-free LANA-H2A/H2B peptide, fluorescence polarization; AID 2629, 2010; inhibition, % (concentration not given with the values); 0.6% of 320,000 active; Protein LANA1 (Human herpesvirus 8 type P (isolate GK18)), Q9QR71; in the data active means inhibition mostly above about 10%, no sharp cut-off; inactive means mostly below about 6.7%
rCAG binder – binders of r(CAG) RNA repeats, primary screen, biochemical, fluorescence | inhibition, % at 3 µM | r(CAG) RNA repeat, TO-PRO-1 dye displacement fluorescence | 1.3% of 370,000 active | AID 651821, 2012;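 active means inhibition above the plate cutoff, the mean of all test compounds on that plate plus 3 SD, cut at about 35% in these data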;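 further: 0% = DMSO alone and 100% = 100 µM mitoxantrone as full dye displacement; higher means more dye released from RNA so lower well fluorescence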
* marks the source's active call; other numbers are inactive results; ! = not active in a repeat.

`CCCCCCCCN1C(=O)[C@@H](CC(=O)NCCc2ccccc2OC)C[C@@]2(C(=O)OC)C1=C[C@H](C1CCCC1)O[C@@H]2C` gave PRMT1 FP inh 6 and rCAG binder 1.
`Nc1c(C(=O)c2ccccc2)oc2ccc([N+](=O)[O-])cc12` gave ALR H2O2 inh -1, PRMT1 FP inh -1, Rtt109 Vps75 55*, ABHD5-PLIN5 inh 11, LANA-H2B inh 5 and rCAG binder 8.
For Cc1cc(NS(=O)(=O)c2ccc(NC(=O)CCCOc3ccccc3)cc2)no1 the results were ALR H2O2 inh 40, PRMT1 FP inh 1, Rtt109 Vps75 6, ABHD5-PLIN5 inh 5, LANA-H2B inh 3 and rCAG binder 20.
`CCCCn1c(NC(=O)c2ccco2)c(S(=O)(=O)c2ccc(C)cc2)c2nc3ccccc3nc21` gave PRMT1 FP inh 11, Rtt109 Vps75 17, ABHD5-PLIN5 inh -1 and rCAG binder 59*.
CCOC(=O)c1c(CN2CCCCC2)n(C)c2cc(Br)c(O)c(CN(C)C)c12 was read as ALR H2O2 inh 26, Rtt109 Vps75 3, ABHD5-PLIN5 inh 4 and LANA-H2B inh 3.
Screening O=C(CN1CCCN(S(=O)(=O)c2ccc(Br)s2)CC1)Nc1ccc(Cl)cc1 returned ALR H2O2 inh 91*, PRMT1 FP inh -2, Rtt109 Vps75 1, ABHD5-PLIN5 inh 50*, LANA-H2B inh 3 and rCAG binder -4.
For Cc1ccc(-c2cc(-c3nnc(SCc4cccc5ccccc45)n3N)[nH]n2)cc1 the results were PRMT1 FP inh 6 and rCAG binder 15.
For O=C(N[C@@H](Cc1cccnc1)C(=O)N1CCC[C@H]1C(=O)NCc1ccccc1)c1ccc(Cl)cc1Cl the results were PRMT1 FP inh -1 and rCAG binder 2.
O=C(CSc1nnc(CNC(=O)c2c(F)cccc2F)o1)c1ccccc1 was read as ALR H2O2 inh 62, PRMT1 FP inh 0, Rtt109 Vps75 6, ABHD5-PLIN5 inh 8, LANA-H2B inh -1 and rCAG binder 1.
COCCNC(=O)C1(C)CCN(Cc2noc(-c3c(C)noc3C)n2)C1 (centres undefined) was read as ABHD5-PLIN5 inh 7.
`Cc1cc(=O)[nH]c(SCC(=O)Nc2nc3ccccc3s2)n1` gave ALR H2O2 inh 99*, PRMT1 FP inh 21*, Rtt109 Vps75 -1, ABHD5-PLIN5 inh -13, LANA-H2B inh 0 and rCAG binder 7.
Screening Cc1ccccc1S(=O)(=O)N(C)C[C@H]1OCc2cnnn2CCCC(=O)N([C@H](C)CO)C[C@@H]1C returned PRMT1 FP inh 4 and rCAG binder 1.
Screening COc1ccc(S(=O)(=O)Nc2c(C(=O)O)[nH]c3ccccc23)cc1 returned ALR H2O2 inh 91*, PRMT1 FP inh -2, Rtt109 Vps75 5, ABHD5-PLIN5 inh 0, LANA-H2B inh -1 and rCAG binder 18.
CCCc1cc(=O)[nH]c(SCC(=O)N2CCc3ccccc3C2)n1 was read as ALR H2O2 inh 3, PRMT1 FP inh 7, Rtt109 Vps75 -2, ABHD5-PLIN5 inh -4, LANA-H2B inh active and rCAG binder 4.
Screening Cc1cccc(CCNC(=O)Cn2nc(-c3ccccc3)ccc2=O)c1 returned PRMT1 FP inh 4 and rCAG binder 2.
Screening Cc1ccc(NC2CCCN(C(=O)c3cccc4nccnc34)C2)cc1C (centres undefined) returned ALR H2O2 inh 88*, PRMT1 FP inh -2, Rtt109 Vps75 -1, ABHD5-PLIN5 inh 2, LANA-H2B inh -3 and rCAG binder -5.
For COc1ccc(CCNC(=O)c2cc3c(C)nn(-c4ccccc4)c3s2)cc1OC the results were PRMT1 FP inh -4 and rCAG binder 7.
For CCCC1=C(C(=O)OCC)C(c2ccc(N(C)C)cc2)n2ncnc2N1 (centres undefined) the results were ALR H2O2 inh 98*, PRMT1 FP inh -1, Rtt109 Vps75 -2, ABHD5-PLIN5 inh 5, LANA-H2B inh -4 and rCAG binder -4.
Screening O=C(NCc1ccccc1Cl)c1ccc2nc([C@@H]3O[C@H](CO)[C@@H](O)[C@H]3O)[nH]c2c1 returned PRMT1 FP inh -8, ABHD5-PLIN5 inh 0 and rCAG binder 2.
Screening Cc1ccc(C)c(NCCCCCCCC(=O)O)c1 returned PRMT1 FP inh 0, ABHD5-PLIN5 inh 1 and rCAG binder 9.
For NC1=NC(=O)/C(=C/c2cn(CCC(=O)O)nc2-c2ccc(Cl)cc2)S1 the results were ALR H2O2 inh 98*, PRMT1 FP inh -2, Rtt109 Vps75 2, ABHD5-PLIN5 inh 2, LANA-H2B inh 10 and rCAG binder 10.
For CC(C)(C)C(=O)CSc1nc2c(c(-c3cccs3)c1C#N)CCC2 the results were ALR H2O2 inh -3, PRMT1 FP inh 3, Rtt109 Vps75 -11, ABHD5-PLIN5 inh -2, LANA-H2B inh 2 and rCAG binder 3.
Screening COc1ccc(OC)c(S(=O)(=O)NCC2CCN(C(=O)C(=O)c3cccs3)CC2)c1 returned PRMT1 FP inh 5 and rCAG binder 3.
Oc1ccc(C2CNCCc3c2cc(O)c(O)c3Cl)cc1 (centres undefined) was read as ALR H2O2 inh 99*!, PRMT1 FP inh 0, Rtt109 Vps75 3, ABHD5-PLIN5 inh 2, LANA-H2B inh 2 and rCAG binder -1.
For Clc1nc(Nc2ccccc2)nc(Nc2ccccc2)n1 the results were ALR H2O2 inh 11, PRMT1 FP inh -2, Rtt109 Vps75 50*, ABHD5-PLIN5 inh -1, LANA-H2B inh -3 and rCAG binder 1.
For NC(=O)c1sc(=S)n(-c2ccc(Br)cc2)c1N the results were ALR H2O2 inh 95*, PRMT1 FP inh 10, Rtt109 Vps75 -16, ABHD5-PLIN5 inh -11, LANA-H2B inh -1 and rCAG binder 2.
`c1ccc(-c2cccc3[nH]cc(-c4ccccc4)c23)cc1` gave PRMT1 FP inh -2 and rCAG binder 2.
`CC(C)Cn1c(-c2csc(C(C)C)c2)n[nH]c1=S` gave ALR H2O2 inh 94*, PRMT1 FP inh 5, Rtt109 Vps75 19, ABHD5-PLIN5 inh -4, LANA-H2B inh -1 and rCAG binder -4.
Cn1c(SCC(=O)Nc2ccccc2Oc2ccccc2)nnc1C1CC1 was read as ALR H2O2 inh -9, PRMT1 FP inh 1, Rtt109 Vps75 -8, ABHD5-PLIN5 inh 0, LANA-H2B inh 1 and rCAG binder 0.
